# Reference: PubChem BioAssay AID1851 (National Center for Advancing Translational Sciences (NCATS), 2009)
# Values joined by “and” are separate entries in the source; they are usually repeats but may differ in a detail not shown here. Equal values may be shown once. Among all 16,000 compounds or so, about 5,800 (36%) were called active. Roughly 23% stayed inconclusive and do not appear here. This is one part of the list. A number with no mark means an inactive call. The call rests on the fitted dose curve; in most records, active means well fitted curve in the direction sought with a large enough effect; inconclusive means small, poorly fitted or top-dose-only effect, or effect the other way; inactive means no such curve, though single readings can be large or run the other way.
# Target: Cytochrome P450 2C19 (Homo sapiens) (UniProt P33261)
# Sequence (P33261 whole entry, looked up): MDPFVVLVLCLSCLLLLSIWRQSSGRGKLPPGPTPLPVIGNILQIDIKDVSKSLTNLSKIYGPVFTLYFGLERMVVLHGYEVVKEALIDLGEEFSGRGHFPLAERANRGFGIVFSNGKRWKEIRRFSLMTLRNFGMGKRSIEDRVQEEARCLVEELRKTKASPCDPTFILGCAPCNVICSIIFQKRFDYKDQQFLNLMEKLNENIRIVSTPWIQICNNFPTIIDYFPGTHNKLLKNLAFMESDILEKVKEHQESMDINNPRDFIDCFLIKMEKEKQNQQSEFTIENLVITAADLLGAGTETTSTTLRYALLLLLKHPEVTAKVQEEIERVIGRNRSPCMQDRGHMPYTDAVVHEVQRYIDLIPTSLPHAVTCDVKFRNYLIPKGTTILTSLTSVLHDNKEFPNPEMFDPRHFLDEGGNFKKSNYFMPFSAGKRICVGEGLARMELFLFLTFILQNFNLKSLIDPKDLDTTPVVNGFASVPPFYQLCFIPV
# Test: Cytochrome panel assay with activity outcomes
# Details: recombinant CYP, pro-luciferin dealkylation, luminescence, p450-cyp2c19; series mostly up to 57.1 µM
# On the % scale 0 is the no-effect control and ±100 the full control effect.
SMILES,AC50,"activity, negative = inhibition"
CCC(=O)N[C@@H]1CCc2cccc(OC)c2C1,inactive,
COc1[nH]c2ccc(F)cc2c1C(=O)OCC1CCN(CCNS(C)(=O)=O)CC1,inactive,
CCn1c(SCc2ccc(Cl)cc2Cl)nc2nc3c(cc2c1=O)CCCC3,3.98 µM (active),
CCOc1ccc(N2C(=O)/C(=C/c3cc(OC)c(OC)c(OC)c3)N(CC(=O)OC)C2=S)cc1,3.55 µM (active),
C[C@@H](CN1CCC(Cc2ccccc2)CC1)[C@H](O)c1ccc(O)cc1,inactive,
CCOc1cc(/C=C2\CCC/C(=C\c3cc(Cl)c(O)c(OCC)c3)C2=O)cc(Cl)c1O,15.8 µM (active),
CC1(C)CC(=O)C(C(c2cccc(O)c2O)C2C(=O)CC(C)(C)CC2=O)C(=O)C1,,26% [at 11.4 µM]
NCc1ccc(S(N)(=O)=O)cc1,inactive,
Cc1nc2c(n1C1CCCCC1)C(=O)c1ccccc1C2=O,2.82 µM (active),
COc1ccc(N2CCN(CCNC(=O)c3c(C)cc(=O)oc3C)CC2)cc1,inactive,
CC1CCCC(C)N1C(=O)C1CC(c2ccc(F)cc2)=NO1 (stereo not given),17.8 µM (active),
N[C@@H](C(=O)O)c1ccc(C(=O)O)c(O)c1,inactive,
COc1ccccc1-c1cncnc1NCCc1cnc[nH]1,0.0794 µM (active),
CCOc1ccccc1NC(=O)CSc1nnc(-c2cnccn2)n1C,15.8 µM (active),
Cc1ccccc1-c1nc(CS(=O)CC(=O)NCCN2CCN(Cc3ccccc3)CC2)c(C)o1 (stereo not given),17.8 µM (active),
O=S1(=O)N[C@H]2CC[C@@H]3NS(=O)(=O)N[C@H]4CC[C@H](N1)N4S(=O)(=O)N23,,11.2% [at 11.4 µM]
O=C1[C@H]2[C@H]3[C@H](O)[C@H](O)C/C(=N/OCc4ccccc4)[C@@H]3CC[C@@H]2C(=O)N1C[C@@H]1CCCO1,,-0.01% [at 11.4 µM]
O=C(O)[C@@H]1[C@@H]2C[C@H]3c4[nH]c5ccccc5c4CCN3C[C@@H]2CC[C@@H]1O,,-4.36% [at 25.6 µM]
Cc1cc(Cn2cnc3c2C[C@@H](C(=O)O)N(C(=O)C(c2ccccc2)c2ccccc2)C3)ccc1N(C)C,1.58 µM (active),
CC(C)c1ccc(-c2nnn(CCC(=O)O)n2)cc1,inactive,
COc1cc(NS(C)(=O)=O)ccc1Nc1c2ccccc2nc2ccccc12,inactive,
COC(=O)c1ccc(CCc2cc(O)ccc2O)cc1,3.16 µM (active),
COc1ccc(OCCn2c(C)c(/C=N/n3cnnc3)c3ccccc32)cc1,0.355 µM (active),
CCC1(C)Nc2ccccc2C(=O)N1O (stereo not given),inactive,

SMILES,AC50,"activity, negative = inhibition"
COc1ccccc1CNC(=O)c1cc2c(C)nn(Cc3ccc(F)cc3)c2s1,11.2 µM (active),
O=C(Nc1ccc(N2CCCCC2)cc1)c1cncc(Br)c1,17.8 µM (active),
O=S(Cc1cc(Oc2ccccc2)nc(-c2ccccc2)n1)c1ccccc1 (stereo not given),2.82 µM (active),
Cc1noc(C)c1C(=O)N1CCC2(CC1)CN(c1ccccc1)C2,inactive,
CCCNC(=S)Nc1ccc(Br)cc1,7.94 µM (active),
CCc1cc(C(=O)OC)c(NC(=O)CCCC(=O)O)s1,inactive,
Cc1cccc(Cn2cnc3c(NS(C)(=O)=O)c(C)c(C)cc32)c1,3.98 µM (active),
COc1cccc(-c2nccc(NC3CCNCC3)n2)c1,inactive,
NCCNS(=O)(=O)c1cccc2cnccc12,inactive,
Cc1cc(Cl)ccc1Oc1ncc(-c2ccc(Cl)cc2)cn1,2.51 µM (active),
COc1ccccc1-c1nccc(NCc2cccc(C)c2)n1,10 µM (active),
Cc1ccc(NC(=O)CC2CS(=O)(=O)CC2CC(=O)Nc2ccc(C)c(C)c2)cc1C (stereo not given),inactive,
O=C(O)CCNc1ncnc2nc[nH]c12,,35.9% [at 11.4 µM]
O=S(=O)(c1ccccc1)N1CCC2(CCCN(c3ncccn3)C2)CC1,0.398 µM (active),
Nc1nc2n[nH]nc2c(=O)[nH]1,inactive,
O=C1c2ccccc2S(=O)(=O)N1CCCCN1CCN(c2ncccn2)CC1,0.631 µM (active),
COc1cccc(C2C3=C(CC(C)(C)CC3=O)OC(N)=C2[N+](=O)[O-])c1 (stereo not given),8.91 µM (active),
Cn1c(=O)c2c(nc(Cl)n2Cc2ccc(Cl)c(Cl)c2)n(C)c1=O,2 µM (active),
Cc1nc2ccccn2c1/C(O)=C1\C(=O)C(=O)N(CCCn2ccnc2)C1c1ccncc1 (stereo not given),inactive,
O=C(COc1ccc(-c2ccccc2)cc1)N/N=C/c1ccccc1Br,2.51 µM (active),
Cc1cc(NS(=O)(=O)c2ccc(NC(=O)CN3C(=O)c4ccccc4C3=O)cc2)nc(C)n1,inactive,
CN1[C@@H]2CC[C@H]1CC(OC(c1ccccc1)c1ccccc1)C2 (stereo not given in full),inactive,
CCCCNc1cc(=O)oc2ccccc12,25.1 µM (active),
C[C@@]12CCC(=O)C=C1CC[C@H]1[C@@H]2[C@@H](O)C[C@]2(C)[C@@H]1CC[C@@]2(O)C(=O)COC(=O)C1CCCC1,,-27.7% [at 11.4 µM]

SMILES,AC50,"activity, negative = inhibition"
NNC(=O)CCSc1ccccc1,3.98 µM (active),
Cc1ccccc1-c1nc(Nc2ccncc2)c2ccccc2n1,inactive,
CC(=O)/C(=C\c1ccccc1F)C(=O)c1ccccc1,2 µM (active),
Cc1cc(C)c[n+](CC(=O)c2cc3ccccc3oc2=O)c1,inactive,
O=C1C2CCC(C(O)C2)N1Cc1ccccc1 (stereo not given),15.8 µM (active),
CC(C)(C)NC[C@H](O)COc1cccc2c1CCCC2=O,inactive,
CS(=O)(=O)N1CCC2(CCCN(c3ncccn3)C2)CC1,inactive,
O=C(c1cccc(F)c1)N1CCC2(CC1)CN(Cc1ccccc1)C2,inactive,
N[C@H](C(=O)N[C@@H]1C(=O)N2C(C(=O)O)=C(Cl)CS[C@@H]12)c1ccccc1,inactive,
CC(C(=O)NC1CCCC1)N(C(=O)c1snc(C(N)=O)c1N)c1ccc2c(c1)OCCO2 (stereo not given),15.8 µM (active),
CCCN(CCC)CCNC(=O)C1CCCN(S(=O)(=O)c2ccc3c(c2)oc(=O)n3C)C1 (stereo not given),inactive,
CCN(CC)CCNC(=O)C(C)c1nn(C)c(=O)c2ccccc12 (stereo not given),inactive,
N[C@H](C(=O)O)c1ccc(C(=O)O)c(O)c1,inactive,
Cn1cc(-c2nc3cnc(N4CCNCC4)nc3n(CCc3ccccc3)c2=O)c2ccccc21,2 µM (active),
COc1ccccc1-c1cc(Nc2ccc(F)cc2)ncn1,7.94 µM (active),
COc1ccc2[nH]cc(CCNc3ccnc(-c4cccnc4)n3)c2c1,1 µM (active),
C#CCSc1nc(Cc2ccc(Cl)cc2)nc2ccccc12,0.501 µM (active),
Nc1nc(N)c2[nH]cnc2n1 (tested in a mixture with another compound),,6.99% [at 11.4 µM]
O=C1CN(c2nc(-c3ccccc3)c3cc(Br)ccc3n2)c2ccccc2N1,inactive,
CC(C)(C)S(=O)(=O)c1cnc2c(-c3ccc(F)cc3)cnn2c1N,11.2 µM (active),
Cc1cccc(C(=O)NC(=S)N2CCN(C)CC2)c1,inactive,
Nc1nc(N)c(-c2cccc(C(F)(F)F)c2)c(Cc2cccc(C(F)(F)F)c2)n1,2.51 µM (active),
Cc1ccc(CCN2CC(C(=O)NCCN3CCOCC3)CC2=O)cc1 (stereo not given),inactive,
CC(=O)c1ccc(N2CCC(c3cc(-c4ccc(Cl)cc4)n[nH]3)CC2)c([N+](=O)[O-])c1,0.501 µM (active),

SMILES,AC50,"activity, negative = inhibition"
O=C(CN(C(=O)CSc1nc2ccccc2o1)c1cccc(F)c1)NC1CCCCC1,1 µM (active),
CN(c1ccccc1)c1ccc(/C=c2\s/c(=C(/C#N)C(=O)C(C)(C)C)n(Cc3ccco3)c2=O)cc1,1.78 µM (active),
Cc1cccc(Oc2coc3cc(OC(=O)c4cccs4)ccc3c2=O)c1,3.98 µM (active),
Cc1ccc(Cn2cccc(NC(=O)NC3CCCCC3)c2=O)cc1,14.1 µM (active),
O=C1C[C@@H](O)[C@@H](O)[C@H]2[C@@H]3C(=O)N(c4cccc(Oc5ccccc5)c4)C(=O)[C@@H]3CC[C@H]12,,5.15% [at 11.4 µM] and -20.4% [at 11.4 µM]
Cn1c(C(=O)N2COCC2(C)C)cc2c(=O)n3ccccc3nc21,inactive,
O=C(Nc1ccccc1)N1CC2(CCN(C(=O)c3cc(C(F)(F)F)cc(C(F)(F)F)c3)CC2)C1,inactive,
CCc1ccccc1N1C(=O)c2cccc3c(N4CCOCC4)c([N+](=O)[O-])cc(c23)C1=O,3.98 µM (active),
COCCn1c(=O)c(C)nc2cnc(Nc3cccc(OC)c3)nc21,inactive,
c1coc(CN2CCN(C(c3cccs3)c3nnnn3C3CCCC3)CC2)c1 (stereo not given),10 µM (active),
CN1CCN(c2ncc3nc(-c4ccc(Cl)cc4)c(=O)n(Cc4ccc(F)cc4)c3n2)CC1,inactive,
CCCC1c2c(ccc3ccccc23)Oc2ccc3ccccc3c21,0.631 µM (active),
O=C(Nc1ccccc1)c1ccccc1CC[N+](=O)[O-],17.8 µM (active),
COc1ccc(-n2nnnc2SCC(=O)Nc2ccccc2)cc1,3.98 µM (active),
CCCSC1=C(C#N)C(c2cccnc2)C(C(=O)OCC)=C(c2ccccc2)N1 (stereo not given),14.1 µM (active),
O=C(COC(=O)c1cccnc1)c1ccc(Cl)c(Cl)c1,2.24 µM (active),
CCC1CC(CSc2ncn[nH]2)OC1=O (stereo not given),inactive,
Clc1ccc(Cc2nc(-c3cccnc3)no2)cc1,1.78 µM (active),
O=C(O)[C@@H](O)[C@@H](O)[C@@H](O)[C@@H](O)C(=O)O (tested in a mixture with another compound),,9.98% [at 25.6 µM]
CCn1c(CNC(=O)COc2ccc(C(C)C)cc2)nnc1SCC(=O)Nc1cc(F)ccc1C,28.2 µM (active),
COc1ccc(-c2cc(C3CCN(c4cc(Cl)nc(N)n4)CC3)[nH]n2)cc1,3.16 µM (active),
COc1ccc(NC(=O)N2CC3(CCN(C(=O)c4cccn4C)CC3)C2)cc1,inactive,
CCCCCCCCCCCCCCCCCCOC[C@@H](COP(=O)([O-])OCC[N+](C)(C)C)OC,inactive,
